Screening results as filed in PubChem.
DT40 TDP1 CPT: qHTS for Inhibitors of human tyrosyl-DNA phosphodiesterase 1 (TDP1): qHTS in cells in presence of CPT | chicken DT40 Tdp1-/-;hTDP1 cells + 20 nM CPT, ATP luminescence, 48 h | Potency, µM (top dose mostly 46.2 µM), for the others: at the highest dose activity change, negative = growth inhibition, usual class: inhibitors | 420,000 tested, 12% active; note: % is set by controls: 0 for no effect and ±100 for the full control effect; nearly all actives have a fitted effect of over 55% in size
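Chicken DT40 Tdp1-/- cells stably complemented with human TDP1 were seeded at 400 cells/well in medium containing 20 nM camptothecin, exposed to pin-transferred compounds, and grown at 37 °C for at least 48 hr. Viability was read as ATP luminescence.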
HT1080 IDH1KD tx: qHTS for induction of synthetic lethality in tumor cells producing 2HG: qHTS for the HT-1080-IDH1KD cell line | Potency, µM (doses to about 46.1 µM), for the others: at the highest dose activity, negative = toxicity, hits mostly cytotoxic | HT-1080 IDH1 knockdown viability, ATP luminescence, 48 h | 360,000 tested, 2% active;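 note: 0% = DMSO wells and -100% = cell-free medium wells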
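Assay cells: HT-1080 with IDH1 knockdown, 750 per well, RPMI/5% FBS. Exposure: 48 h at 37 °C following 2 h pre-incubation. Read: CellTiter-Glo luminescence; fitted concentration-response, curve class assigned.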
HepG2 viability: qHTS for Inhibitors of TGF-b: Cytotox Counterscreen; 410,000 tested, 0.76% active; AID 588856, 2011; Potency, µM (highest dose often 46.1 µM), for inactives: top-dose activity change, negative = cytotoxicity, most hits filed as cytotoxic; HepG2 CAGA-GFP viability, ATP luminescence, 18 h
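CellTiter-Glo luminescence gave cytotoxicity after 18 hours at 37 degrees C. The cells were HepG2 CAGA-GFP in 1% FBS DMEM, stimulated with 500 pg/mL TGF-beta after compound addition. %Activity was normalised to no-cell wells (complete cell-killing) and DMSO (no toxicity), and curves were fitted and classified.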
TGFb SMAD3 inh: qHTS for Inhibitors of TGF-b; HepG2 CAGA-GFP TGF-b/SMAD3 reporter, GFP fluorescence, 18 h; TGF-beta stimulated, 500 pg/mL final; Potency, µM (titrated, usually from 46.1 µM), without a hit: top-dose activity, negative = inhibition, actives largely listed as inhibitors; 410,000 tested, 1.2% active; AID 588855, 2011; note: % is set by controls: 0 for no effect and ±100 for the full control effect; nearly all actives have a fitted effect of over 65% in size
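Inhibition of TGF-beta-driven CAGA-GFP reporter expression in HEPG2 cells is measured by cellular GFP fluorescence after 18 h stimulation with 500 pg/mL recombinant TGF-beta in 1% FBS medium at 37 degrees C.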
DT40 TDP1 no CPT: qHTS for Inhibitors of human tyrosyl-DNA phosphodiesterase 1 (TDP1): qHTS in cells in absence of CPT. Potency, µM (series often up to 46.2 µM), inactives show at the top dose activity change, negative = growth inhibition, usual class: inhibitors. DT40 Tdp1-/- hTDP1 cells, no CPT, ATP luminescence, 48 h. 420,000 tested, 15% active; note: % is set by controls: 0 for no effect and ±100 for the full control effect; nearly all actives have a fitted effect of over 55% in size
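Camptothecin absent (DMSO only). Human TDP1-complemented DT40 knockout cells, 400 cells/well, 37 °C for minimum 48 hr; ATP measured via CellTiter-Glo, 30 min dark incubation, luminescence.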
HT1080-NT tox: qHTS for induction of synthetic lethality in tumor cells producing 2HG: qHTS for the HT-1080-NT fibrosarcoma cell line; 360,000 tested, 1.6% active; Potency, µM (top dose mostly 46.1 µM), inactives show at the top dose activity, negative = less viability, actives largely listed as cytotoxic; HT-1080-NT fibrosarcoma viability, CellTiter-Glo ATP luminescence, 48 h;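 note: NT is the 2HG producing partner of a matched IDH1 knockdown line; 0% = DMSO-treated cells and -100% = media-only wells without cells; nearly all actives have a fitted effect of over 55% in size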
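Viability of the 2HG-overproducing fibrosarcoma line after 48 hours of compound exposure at 37 degrees C was determined by luminescence with CellTiter-Glo, and concentration-effect curves were then fitted and categorized.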
* = called active by the depositor; ? = inconclusive; . = not tested or not shown. Most compounds without a hit are left out; they make up all but 17% or so of the library. Calls come from the whole dose curve; as a rule, active = well fitted curve in the direction sought with a large enough effect; inconclusive = small, poorly fitted or top-dose-only effect, or another doubt; inactive = no such curve, though single readings can be large; an effect the other way counts as inactive or inconclusive. Potency is the fitted concentration of half-maximal effect.

SMILES | DT40 TDP1 CPT | HT1080 IDH1KD tx | HepG2 viability | TGFb SMAD3 inh | DT40 TDP1 no CPT | HT1080-NT tox
Cc1oc2ccc(O)c(CN(C)C)c2c1C(=O)c1ccccc1 | ? | -2% | -17% | 2% | ? | -3%
C=CCn1c(SCC(=O)c2[nH]c(C)c(C(=O)OCC)c2C)nc2scc(-c3ccccc3)c2c1=O | 12µM* | 2% | -28% | -6% | 16µM* | -7%
O=C(c1sc2ccccc2c1Cl)N1CCN(c2ccccn2)CC1 | -1% | 23% | -2% | 2% | 1% | 11%
COc1ccc(N2CCN(C(=O)C(=O)c3cc(OC)c4ccccc4c3)CC2)cc1 | 23µM* | ? | . | . | 21µM* | -6%
O=C(COC(=O)C1CC(=O)N(Cc2ccccc2)C1)Nc1cccc([N+](=O)[O-])c1 (stereo unspecified) | -3% | 7% | 2% | -7% | 1% | 17%
C=CC(=O)Nc1ccc(N(C)c2ccnc(Nc3ccc(N4CCN(C)CC4)cc3)n2)cc1 | ? | -22% | -3% | ? | 16µM* | -28%
CC(=O)N1CCc2cc(S(=O)(=O)NC3CCCc4ccccc43)ccc21 (stereo unspecified) | 13µM* | -29% | -25% | -3% | 14µM* | -16%
Cc1ccc(OC(=O)CSc2nnc(-c3ccc4c(c3)OCO4)o2)c(C)c1 | 3% | . | 4% | 22% | 1% | .
Cc1ccc(NC(=S)NCc2ccc(F)cc2)c(C)c1 | -15% | 1% | -29% | -11% | -20% | 0%
Cc1coc2cc3oc(=O)c(CC(=O)NCc4ccc(F)cc4)c(C)c3cc12 | 6.5µM* | . | 2% | 0% | 5.8µM* | .
COc1ccccc1CNC(=O)c1ccc2nc(-c3ccccc3)c(-c3ccccc3)nc2c1 | ? | . | -2% | -19% | 18µM* | .
CCCCNC(=O)CCc1nc2cccnc2n1Cc1ccccc1 | -3% | 1% | 9% | -1% | 13% | 10%
COc1ccccc1Oc1cc(C#N)c(C#N)cc1-n1nnc2ccccc21 | 23µM* | ? | -5% | 1% | 18µM* | ?
COc1ccc(/C=C\C(=O)NCC(=O)N/N=C/c2cccc(OC)c2O)cc1 | 5.8µM* | 0% | -10% | -5% | 2.6µM* | -17%
CC(C)OC(=O)Nc1ccc2nc(-c3cscn3)[nH]c2c1 | 0.84µM* | . | . | . | 1.2µM* | .
O=C(CS(=O)(=O)Cc1ccccc1)Nc1nc2c(s1)CCCC2 | -4% | 14% | 2% | ? | -17% | 1%
CC(C)OCCCn1c(=O)c2ccccc2n2c(CCC(=O)O)nnc12 | -3% | 14% | -9% | 6% | 1% | 13%
Cc1ccc(C(C)C)c(OCC(=O)c2c(O)c3ccccc3oc2=O)c1 | ? | 4% | -16% | -29% | 23µM* | 7%
COc1cc(NC(=O)CCC(=O)Nc2ccc3nc(N4CCOCC4)cc(C)c3c2)cc(OC)c1OC | 0% | 8% | 4% | 8% | ? | -1%
COc1ccc(C)cc1NC(=O)Cc1c(C(=O)O)n(C)c2ccccc12 | 13% | 22% | 2% | 0% | 1% | 11%
O=C(c1ccccc1Br)N(Cc1ccccc1F)C1CCS(=O)(=O)C1 (stereo unspecified) | -28% | . | 2% | -4% | ? | .
CC(C)CN(CC(C)C)C(=O)CCCC(=O)N(CC(C)C)CC(C)C | ? | -1% | -5% | -3% | 16µM* | 2%
CCN(C(=O)CSc1nc2ccccc2[nH]1)c1ccccc1 | ? | . | 3% | -3% | -9% | .
COC(=O)C[C@H]1C[C@H]2c3cc(NS(=O)(=O)c4ccc(OC)cc4)ccc3O[C@H]2[C@H](CO)O1 | ? | -1% | -21% | -6% | ? | 8%
Cc1ccc(Cl)cc1NC(=O)C(=O)NCC(c1cccnc1)N1CCc2ccccc21 (stereo unspecified) | 13µM* | . | -20% | ? | 13µM* | .
SMILES | DT40 TDP1 CPT | HT1080 IDH1KD tx | HepG2 viability | TGFb SMAD3 inh | DT40 TDP1 no CPT | HT1080-NT tox
COC(=O)c1ccc(NC(=O)c2sc3nc(-c4ccccc4)cn3c2C)cc1 | 6.5µM* | -2% | 1% | -2% | 2.6µM* | -1%
CC(C)(C)OC(=O)N1CCN(C(=O)Nc2ccc3c(c2)OCCO3)CC1 | 4% | 1% | 3% | 11% | -19% | 7%
CC(=O)c1ccc(OCC(=O)OCC(=O)c2ccc(S(=O)(=O)N3CCCCC3)cc2)cc1 | -6% | 4% | -18% | -21% | -3% | 6%
CC(NC(=O)CCCn1c(=O)c2cccn2c2cccnc21)c1ccccc1 (stereo unspecified) | -2% | . | -21% | -20% | -8% | .
O=C(c1ccc(C(F)(F)F)cc1)N1CCC(=O)N(C(COCc2ccccc2)Cc2ccccc2)CC1 (stereo unspecified) | 21µM* | -20% | 17% | ? | 21µM* | -3%
Cc1cc(C)cc(NC(=O)C(Cc2ccccc2)NS(=O)(=O)c2ccc3c(c2)c(=O)n(C)c(=O)n3C)c1 (stereo unspecified) | ? | . | -23% | ? | ? | .
O=C(N/N=C/c1cc(Br)ccc1O)c1ccccc1Cl | 0.65µM* | 16µM* | -48% | ? | 0.92µM* | ?
Cc1[nH]nc(N=CC2=C(O)CC(C)(C)CC2=O)c1-c1ccccc1 | ? | 1% | -10% | -13% | 16µM* | 5%
Cc1sc(NC(=O)c2ccco2)c(C(c2cccnc2)N2CCCC2)c1C (stereo unspecified) | 2.9µM* | ? | -13% | ? | 2.3µM* | ?
Cc1ccc(O)c(-c2cc(-c3ccccc3[N+](=O)[O-])[nH]n2)c1 | -4% | -11% | -38% | ? | -14% | 0%
CCOc1ccccc1N(CC(=O)NCc1ccco1)C(=O)CCC(=O)Nc1nccs1 | 0% | 1% | 14% | 10% | -14% | 6%
